The values that follow come from PubChem BioAssay (NCI).

Some test systems named below: NCI-H23 lung; NCI-H226 lung; NCI-H322M lung; NCI-H460 lung; NCI-H522 lung; A549/ATCC NSCLC; 786-0 renal; COLO 205 colon; DU-145 prostate; K-562 leukemia; MALME-3M melanoma; MDA-MB-231 breast; RXF 393 renal; SF-268 CNS; SF-539 CNS; UACC-257 melanoma; M14 melanoma; HOP-92 NSCLC; SF-295 CNS.
What all share (test): NCI-60 one-dose screen, 48 h (100 = growth as untreated, 0 = no growth, -100 = all killed)
Holding throughout (settings): 10 µM

The structures appear in SMILES notation. About 83,000 compounds went through this panel and 20% of them were active in at least one assay; those are over-represented in the sample as a whole.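 Plates (96-well) were seeded with cells, treated with compound at one concentration, and incubated for 48 hours before percent growth was determined.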 Unmarked numbers belong to inactive results. The source made the active and inactive calls. How the source made its calls: active means growth percent below 10; inactive means the rest.

As to `CC(C)(C)c1ccc(S(=O)(=O)N[C@H]2CC[C@H]3[C@@H]4CCc5cc(O)ccc5[C@H]4CC[C@]23C)cc1`, the growth in the assay with NCI-H23 lung was 50.3%; with NCI-H226 lung, 55.7%; with NCI-H322M lung, 78.7%; with NCI-H460 lung, 33.7%; in the assay with NCI-H522 lung, 31.8%; in the assay on A549/ATCC NSCLC, 28.5%. Besides, the growth was 49.6% with 786-0 renal; 8.52% (active) with COLO 205 colon; 62.9% in the assay on DU-145 prostate; 17% in the assay with K-562 leukemia; 25.6% in the assay with MALME-3M melanoma; 33.7% with MDA-MB-231 breast. In addition, the growth was 12% in the assay with RXF 393 renal; 50.9% in the assay on SF-268 CNS; 78.7% in the assay with SF-539 CNS; 68.7% in the assay with UACC-257 melanoma; 45.8% with M14 melanoma.

In the case of `COC(=O)c1cc2oc(/C=C3/SC(=S)N(N)C3=O)cc2n1Cc1ccccc1`, the growth was 58.4% with NCI-H23 lung; 57% in the assay with NCI-H226 lung; 39.4% in the assay on NCI-H322M lung; 40.5% with NCI-H460 lung; -69% (active) in the assay on HOP-92 NSCLC; 53.4% in the assay with A549/ATCC NSCLC. Besides, the growth in the assay with COLO 205 colon was 75%; with DU-145 prostate, 32.7%; in the assay on K-562 leukemia, 7.35% (active); in the assay on MALME-3M melanoma, -69.9% (active); with MDA-MB-231 breast, 6.49% (active); with RXF 393 renal it was -19.1% (active). Moreover, the growth in the assay with SF-268 CNS was 46.4%; with SF-295 CNS, 68%; in the assay on SF-539 CNS it was 44.7%; with UACC-257 melanoma it was 49.6%.

On to `CCC(c1ccc(OC)cc1)C(CC)c1ccc(O)c(CN2CCN(C)CC2)c1` (stereo not given), for which the growth is 57.8% with NCI-H23 lung; 88.9% in the assay on NCI-H226 lung; 76.1% in the assay on NCI-H322M lung; 51.8% in the assay on NCI-H460 lung; 61.9% in the assay on NCI-H522 lung; 57.6% with 786-0 renal. In addition, the growth with COLO 205 colon is -83.5% (active); in the assay on DU-145 prostate, 92.4%; with K-562 leukemia, 9.45% (active); in the assay on MALME-3M melanoma, 6.2% (active); with MDA-MB-231 breast, 56.3%; with RXF 393 renal, 39.3%. For the same compound, the growth with SF-268 CNS was 80.6%; in the assay on SF-295 CNS, 28.9%; in the assay on SF-539 CNS, 67.4%; with UACC-257 melanoma it was -5.73% (active); with M14 melanoma it was -19.5% (active).

Turning to `Cc1ccc(-n2nnnc2N)c(C)c1`, the growth in the assay on NCI-H23 lung is 98.1%; in the assay with NCI-H226 lung it was 115%; in the assay with NCI-H322M lung, 121%; with NCI-H460 lung, 103%; in the assay on NCI-H522 lung, 112%; in the assay with A549/ATCC NSCLC, 104%. Besides, the growth with 786-0 renal was 105%; with COLO 205 colon, 117%; in the assay on DU-145 prostate it was 122%; in the assay on K-562 leukemia, 115%; in the assay on MALME-3M melanoma, 119%; in the assay with MDA-MB-231 breast it was 110%. Besides, the growth in the assay on RXF 393 renal was 143%; with SF-268 CNS, 114%; in the assay on SF-295 CNS it was 96.7%; in the assay on SF-539 CNS, 123%; with UACC-257 melanoma it was 108%; in the assay on M14 melanoma, 104%.

Consider `CC1(C)N=C(N)N=C(N)N1c1cccc(C#N)c1`, for which the growth in the assay on NCI-H23 lung was 75.2%; in the assay with NCI-H226 lung it was 67.9%; with NCI-H322M lung, 64.6%; in the assay on NCI-H460 lung it was 22.3%; with NCI-H522 lung, 65.6%; in the assay on A549/ATCC NSCLC it was 29.4%. Moreover, the growth was 35.8% in the assay on 786-0 renal; 66.8% with COLO 205 colon; 46.7% with DU-145 prostate; 20.7% with K-562 leukemia; 70.7% in the assay on MALME-3M melanoma; 78.4% in the assay on MDA-MB-231 breast. Also, the growth in the assay with RXF 393 renal is 50.7%; in the assay on SF-268 CNS, 29.8%; with SF-295 CNS, 35.3%; in the assay with SF-539 CNS it was 46.2%; with UACC-257 melanoma it was 73.3%; in the assay with M14 melanoma it was 40%.

Take `O=C(CCl)Oc1ccc(OC(=O)CCl)cc1`: the growth in the assay with NCI-H23 lung was 78.3%; with NCI-H226 lung it was 96.5%; in the assay with NCI-H322M lung it was 101%; in the assay on NCI-H460 lung, 95%; with NCI-H522 lung, -14.1% (active); with A549/ATCC NSCLC it was 96%. In addition, the growth is 82% in the assay on 786-0 renal; 88.6% in the assay on DU-145 prostate; 93.6% in the assay on K-562 leukemia; 88.4% with MALME-3M melanoma; 81.1% in the assay with MDA-MB-231 breast; 109% in the assay on RXF 393 renal. Also, the growth was 93.8% in the assay with SF-268 CNS; 108% in the assay with SF-295 CNS; 72.8% with SF-539 CNS; 89.1% with UACC-257 melanoma; 85.9% in the assay with M14 melanoma.

In the case of `CC(C)(C)c1ccc(S(=O)(=O)N[C@H]2CC[C@H]3[C@@H]4CCc5cc(O)c([N+](=O)[O-])cc5[C@H]4CC[C@]23C)cc1`, the growth was 83.5% in the assay with NCI-H23 lung; 80% with NCI-H226 lung; 77.1% in the assay on NCI-H322M lung; 45.6% in the assay with NCI-H460 lung; 65.1% in the assay on NCI-H522 lung; 48.3% with A549/ATCC NSCLC. Moreover, the growth is 62.1% in the assay with 786-0 renal; 96.4% in the assay on COLO 205 colon; 67.4% with DU-145 prostate; 70.1% in the assay with K-562 leukemia; 67.1% in the assay with MALME-3M melanoma; 35.7% in the assay with MDA-MB-231 breast. For the same compound, the growth in the assay with RXF 393 renal is 42.5%; in the assay with SF-268 CNS, 72.6%; in the assay with SF-539 CNS, 81.5%; in the assay with UACC-257 melanoma it was 77.7%; with M14 melanoma it was 78.5%.

Consider `CCOc1ccccc1/C=N\N=C\c1ccccc1O`, for which the growth in the assay with NCI-H23 lung was 87.7%; in the assay with NCI-H226 lung it was 104%; with NCI-H322M lung, 93.8%; with NCI-H460 lung, 107%; in the assay on NCI-H522 lung it was 99.8%; with A549/ATCC NSCLC, 108%. Also, the growth in the assay on 786-0 renal is 106%; in the assay on COLO 205 colon it was 108%; in the assay with DU-145 prostate, 98.8%; in the assay with K-562 leukemia, 75.5%; in the assay with MALME-3M melanoma, 96.5%; in the assay on MDA-MB-231 breast, 78.7%. In addition, the growth is 121% in the assay on RXF 393 renal; 94.7% in the assay with SF-268 CNS; 105% in the assay on SF-295 CNS; 107% in the assay with SF-539 CNS; 107% in the assay on UACC-257 melanoma; 97.3% with M14 melanoma.

Take `Cc1ccc(-c2c3c(N)nc(-c4cccnc4)nc3nc3c2c(C)nn3-c2ccccc2)cc1`: the growth was 97.9% in the assay with NCI-H23 lung; 52.2% in the assay on NCI-H226 lung; 76.8% with NCI-H322M lung; 85% in the assay with NCI-H460 lung; 46.5% in the assay on HOP-92 NSCLC; 68.4% with A549/ATCC NSCLC. Also, the growth in the assay on 786-0 renal was 80.9%; in the assay with COLO 205 colon, 83.6%; in the assay on DU-145 prostate it was 98.1%; with K-562 leukemia, 86.7%; in the assay with MALME-3M melanoma it was 91.9%; in the assay on MDA-MB-231 breast, 75.9%. Moreover, the growth in the assay on RXF 393 renal was 79%; in the assay with SF-268 CNS, 80.7%; with SF-295 CNS, 96.1%; with SF-539 CNS, 45.8%; in the assay on M14 melanoma it was 97.3%.
